Assay outcomes: PubChem BioAssay, National Center for Advancing Translational Sciences (NCATS)
D1 agonist: activates the human D1 dopamine receptor | P21728 | HEK293 T-REx D1 cells, calcium flux, agonist mode | activation, % at 2 µM | 360,000 compounds, 1% hits | AID 504660; in the data active = activation above about 30%
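Agonism was scored from calcium flux recorded over 180 s (1 read/s) after pintool compound addition, following a 10-cycle baseline. Cells were inducible force-coupled HEK293 TREx D1, plated overnight at 30 C and loaded with no-wash calcium dye.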
D3 ag: agonists of human D3 dopamine receptor; P35462; D3R DiscoveRx beta-arrestin cells, luminescence, 90 min; max activation, %; 410,000 compounds, 0.58% hits; AID 652048; in the data active = max activation above about 30%
Target sequence (P35462 whole entry, looked up): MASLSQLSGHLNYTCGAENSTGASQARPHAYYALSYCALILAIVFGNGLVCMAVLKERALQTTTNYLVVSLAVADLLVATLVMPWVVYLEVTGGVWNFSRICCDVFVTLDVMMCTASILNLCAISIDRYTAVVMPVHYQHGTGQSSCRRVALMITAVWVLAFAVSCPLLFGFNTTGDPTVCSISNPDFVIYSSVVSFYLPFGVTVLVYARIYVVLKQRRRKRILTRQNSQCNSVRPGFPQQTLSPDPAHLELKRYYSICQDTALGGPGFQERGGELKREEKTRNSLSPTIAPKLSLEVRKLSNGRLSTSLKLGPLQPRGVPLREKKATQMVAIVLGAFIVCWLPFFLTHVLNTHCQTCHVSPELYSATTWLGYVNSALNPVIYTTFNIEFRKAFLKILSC
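Agonist-mode cell screen: cells plated at 1500/well and incubated overnight at 37 °C, then exposed to library compounds for 90 min at 37 °C. Detection reagent was added for 30–60 min at room temperature, and luminescence was read.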
D1 antag: human D1 dopamine receptor antagonism; P21728; HEK293 TREx D1 cells, calcium flux, dopamine EC80; active compounds read low; activity change, negative = inhibition, % at 10 µM; 360,000 compounds, 3.2% hits; AID 504652; in the data active = activity change below about -30%
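Allosteric or orthosteric antagonism assessed as attenuation of the calcium response to EC80 dopamine, added 180 s after compound, in induced HEK293 Trex D1 cells loaded with no-wash calcium dye.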
D1 PAM: human D1 dopamine receptor positive modulation | AID 504651 | 360,000 compounds, 0.036% hits | HEK293 TREx D1 cells, calcium flux, dopamine EC20 potentiation | potentiation, % at 10 µM | P21728; in the data active = potentiation above about 30%
D3 antag: D3 dopamine receptor (human) antagonism. P35462. D3R cells, DiscoveRx beta-arrestin luminescence, antagonist mode; active compounds read low. max response, negative = inhibition, %. 360,000 compounds, 2.5% hits. AID 652054; in the data active = max response below about -50%; inconclusive = no clear call, values can overlap the other calls
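Cells expressing the human receptor were seeded at 1500 cells/well, incubated overnight at 37 degrees C in 5% CO2, then exposed to library compounds with dopamine controls for 90 minutes at 37 degrees C before luminescent detection.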
Large screens that a line does not name were inactive; ! = not active in a repeat. An excerpt weighted towards active compounds, which were near 6.1% of everything screened.

O=C(NN1C(=O)/C(=C/c2cc([N+](=O)[O-])ccc2O)SC1=S)c1ccccc1O	none (no result: D3 ag, D3 antag)
COc1ccccc1N1CCN(CCCN2C(=O)C3CCCN3C2=O)CC1 (stereo unspecified)	D3 antag -83 (no result: D1 agonist, D1 antag, D1 PAM)
O=C(O)C1SCCN1S(=O)(=O)c1ccc2ccccc2c1 (stereo unspecified)	none
Cc1cc(C)c2c(-n3cccc3)c(C(=O)NNS(=O)(=O)c3ccc(Cl)cc3)sc2n1	D3 antag -56.0 (no result: D1 agonist, D1 antag, D1 PAM)
CCOC(=O)c1[nH]c(C)c(CCC(=O)Nc2c(C)cc(C)cc2C)c1C	none (no result: D3 antag)
O=C1C=C(c2cccc3c2Oc2ccccc2S3)C[C@@H](c2ccc(Cl)cc2)C1	none (no result: D1 antag)
O=C(Nc1ccc(C(F)(F)F)cc1)C1CCCN(c2cnccn2)C1 (stereo unspecified)	none (no result: D3 antag)
CCCN(CCC)c1nn2c(=O)c(C(=O)NCc3cc(Br)ccc3OC)cnc2s1	none (no result: D3 antag)
O=C1CCC/C(=N/NC(=O)c2sc3ccccc3c2Cl)C1	D1 agonist 81
COc1ccc(C)cc1NC(=O)C(OC(=O)CNC(=O)c1ccccc1)c1ccccc1 (stereo unspecified)	none (no result: D3 ag, D3 antag)
Cc1ccc(C)c(N2CCN(C(=O)Cn3cnc4sc(C)c(S(=O)(=O)N5CCN(c6ncccn6)CC5)c4c3=O)CC2)c1	none (no result: D3 antag)
Cc1cc(C)nc(Nc2n[nH]c(C)n2)n1	none
Cc1ccc(S(=O)(=O)CC(CN2CCCCC2)N2CCCCC2)cc1 (stereo unspecified)	D3 antag -68.2
N#CC1=C(N)N2C(=C(C#N)C1c1ccccc1)Sc1ccccc12 (stereo unspecified)	none (no result: D3 ag, D3 antag)
COCc1ccc(O)c2ncccc12	D3 antag -78
COCCn1nnnc1C(c1cccc(C#N)c1)N1CCCCCC1 (stereo unspecified)	D3 antag -75
CC(C)c1nc2c(c(=O)c3ccccc3n2C)c(=O)n1CCc1ccccc1	D1 agonist 92.9
Cc1cc(N2C(=O)CC(N3CCN(c4ccc(C(=O)c5cccs5)cc4)CC3)C2=O)no1 (stereo unspecified)	D3 antag -52
COc1ccc(C=C(C(C)=O)C(C)=O)cc1OC	D3 antag -50.4
Cc1cccc(NC(=O)CSc2nnc(-c3cc(C)n(-c4ccccc4)c3C)o2)c1C	none
Cc1ccc(CNS(=O)(=O)c2ccc3c(c2)OCCO3)cc1	none
CCOC(=O)C(=O)Nc1ccc(Oc2ccccc2)cc1	D1 antag -33
Cc1ccc(-c2noc(-c3ccc(N4CCOCC4)c([N+](=O)[O-])c3)n2)cc1	none (no result: D3 antag)
Cc1ccc(-n2ncc3c(NCC(C)C)ncnc32)c(C)c1	D1 antag -32.0 (no result: D3 antag)
O=C(NCc1ccccc1)C1c2ccccc2OCC(=O)N1CCc1ccccc1 (stereo unspecified)	none (no result: D1 agonist, D1 antag, D1 PAM)
COc1ccc(CCNC(=O)CCCCn2c(=O)c3ccccc3n(Cc3ccc(Cl)cc3)c2=O)cc1OC	D1 antag -53 (no result: D3 antag)
Cn1cc(S(=O)(=O)N2CCCCCC2)cc1C(=O)N1CCN(c2cccc(Cl)c2)CC1	none (no result: D3 antag)
CC(NC(=O)C1CCC(C(C)(C)C)CC1)C(c1ccccc1)N1CCOCC1 (stereo unspecified)	none
CCOC(=O)c1c(NC(=O)CC2Nc3cc(C)c(C)cc3NC2=O)sc(C)c1C (stereo unspecified)	D3 antag -57
O=[N+]([O-])c1ccc(CN2CC(N3CCN(CCO)CC3)CS2(=O)=O)cc1 (stereo unspecified)	none (no result: D1 agonist, D1 antag, D1 PAM)
Cc1ccc(NS(=O)(=O)c2cc(C(=O)N3CCN(C)CC3)ccc2C)cc1	D1 antag -34
CCCCn1c(SCC(=O)NCc2ccccc2)nc2ccc(N3CCOCC3)cc2c1=O	D3 ag 34.0
CCOC(=O)c1c(C)[nH]c(CCC(=O)Nc2c(Cl)cc(OC)cc2OC)c1C	none (no result: D3 antag)
COc1ccc2c(c1)c1c(c(=O)n(-c3ccccc3C)c(=O)n1CC(=O)N1CCCC1)n2C	none (no result: D3 antag)
CCSC1=N/C(=C\c2cccnc2)C(=O)N1c1ccccc1	D1 antag -68
COc1ccc(C2C=C(c3ccccc3)Nc3nc(NC(=O)/C=C/c4ccc(F)cc4)nn32)cc1 (stereo unspecified)	none (no result: D3 antag)
C(=C\c1ccccc1)/CN1CCN(C(c2cccs2)c2nnnn2C2CCCC2)CC1 (stereo unspecified)	D3 antag -86 (no result: D1 agonist, D1 antag, D1 PAM)
COc1ccccc1NC(c1ccc(Cl)cc1)c1nnc(-c2cccc(F)c2)o1 (stereo unspecified)	none (no result: D3 antag)
N#Cc1nc(Nc2ccc(Br)cc2)nc(NC2CCCC2)n1	none (no result: D3 ag, D3 antag)
CCC1CN(C(=O)Nc2cccc3c2CCCC3)c2cc(C)ccc2O1 (stereo unspecified)	D1 antag -59.9 (no result: D3 antag)
COC(=O)c1c(-c2ccc(Cl)cc2)noc1N1CCN(c2ccccc2OC)CC1	D1 antag -31 (no result: D3 antag)
Cc1onc(-c2ccccc2)c1C(=O)N1CCCN(C(=O)c2c(-c3ccccc3)noc2C)CC1	none
Cn1ncc2c(NCc3ccc(Cl)cc3)ncnc21	none (no result: D3 antag)
O=C(Cn1ncc2c(Cl)cccc21)NCc1cccc(F)c1	D1 antag -81 (no result: D3 antag)
O=C(NN1C(=O)/C(=C/c2ccc(O)c([N+](=O)[O-])c2)SC1=S)c1ccccc1Cl	D3 antag -74
CC(=O)c1ccc(N2CCN(C(=O)Nc3cccc(F)c3)CC2)cc1	D1 antag -35!
Cc1ccc(CN2C(=O)CN(C3CCC(C)CC3)C(=O)C2c2ccc(F)cc2)cc1 (stereo unspecified)	none (no result: D3 antag)
CSc1ncccc1C(=O)Nc1ccc(S(=O)(=O)NC2=NCCCCC2)cc1	D1 antag -54
COc1ccc(NC(=O)CN(C)C(=O)c2cccc(NS(=O)(=O)c3ccc(Br)cc3)c2)cc1	none
O=C(CCCOc1ccccc1)N1CCN(c2ccccc2)CC1	D3 antag -53.1
O=c1[nH]c2ccccc2nc1/C=C(\O)c1cccs1	D1 agonist 279.5
CC1(C(=O)Nc2ccc(F)cc2F)CCN1C(=O)Cc1ccc(Cl)cc1Cl (stereo unspecified)	D3 ag 77.8 (no result: D1 agonist, D1 antag, D1 PAM)
Cc1ccc(CN(C(=O)c2ccc(F)cc2)c2ccccn2)o1	none (no result: D3 antag)
COc1ccc(C(CNC(=O)c2cccc(S(=O)(=O)Nc3ccc(C)cc3)c2)N2CCCCC2)cc1 (stereo unspecified)	D3 antag -64
Cc1ccc(Cn2ccc(NC(=O)c3cc(-c4ccccc4)on3)n2)cc1	none
COc1ccc(-c2cn3cccc(C)c3n2)cc1F	D1 antag -38
Cc1ccccc1CNC(=O)c1cccc(NC(=O)N2CCSc3ncccc32)c1	none (no result: D3 antag)
CN1CCN(C(=O)CCN2C(=O)/C(=C\c3ccc(Cl)cc3)SC2=S)CC1	D1 antag -43
O=C(Nc1cccc(F)c1)c1ccc2snnc2c1	D1 antag -31 (no result: D3 antag)
N#Cc1cccc(C(c2nnnn2C2CCCC2)N2CCC(Cc3ccccc3)CC2)c1 (stereo unspecified)	none
CCn1c(O)c(N=NC(=O)C2C(=O)NCC2c2ccccc2)c2ccccc21 (stereo unspecified)	D1 antag -80
COc1ccccc1N1CCN(Cc2nc(-c3ccc(F)cc3)oc2C)CC1	D3 antag -115
CCOc1ccc(CNC(=O)C2CCN(c3nnc(-n4c(C)ccc4C)s3)CC2)cc1	none (no result: D3 antag)
Cc1ccc(NC(=O)Cn2c(=O)n(CCC(=O)NCc3ccccc3Cl)c(=O)c3ccccc32)cc1	none (no result: D3 antag)
Cc1ccc(Cl)cc1N1CCN(CC(=O)Nc2ccc(CN3CCCCC3)cc2)CC1	D1 agonist 54, D1 antag -48, D3 antag -65
